# An excerpt weighted towards active compounds, which were near 9.5% of everything screened.
# NS1 inh: inhibitors of influenza NS1 protein function; Potency, µM (doses to about 46.1 µM), for the others: at the top dose activity, positive = more growth; hit rate 0.4% among 270,000; calls by dose curve; also: actives are rising curves; nearly all actives have a fitted effect of over 50% in size
#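 OD600 was taken as the measure of yeast growth restored by compound in an NS1-expressing S. cerevisiae strain. Cells had been washed out of glucose medium and diluted 1:100 into galactose -URA medium, pH 6.0.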
# SARS PLpro yeast: blocks SARS-CoV papain-like protease in a yeast assay | S. cerevisiae expressing SARS-CoV PLpro, growth rescue | Potency, µM (series often up to 32.9 µM), for the others: at the highest dose activity, positive = growth rescue, actives largely listed as activators | hit rate 0.19% among 330,000; calls by dose curve; also: 0% is about no effect; nearly all actives have a fitted effect of over 55% in size
# Pf growth 96h: P. falciparum growth inhibition at 96 hours. AID 504834. hit rate 6.9% among 320,000. P. falciparum luciferase reporter growth, 96 h. Potency, µM (top dose mostly 28.7 µM), for inactives: top-dose activity change, negative = inhibition, actives largely listed as inhibitors; also: % is scaled to controls: 0 for no effect and ±100 for the full control effect
#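 Luminescence readout: decreased luciferase signal marks inhibited growth of reporter-expressing P. falciparum in infected red cells (2% hematocrit, 0.05% parasitemia final), exposed to compound two generations (96 h, 37 C, 5% CO2).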
# RE007 growth inh: less growth of the S. pombe RE007 Vpr strain | S. pombe RE007 Vpr strain, BacTiter-Glo ATP luminescence, 24 h | Potency, µM (titrated, usually from 92.2 µM), inactives show at the top dose activity change, negative = less growth, hits mostly inhibitors | hit rate 0.21% among 360,000 | AID 651644; active = well fitted falling curve with a large enough effect; inconclusive = small, poorly fitted or top-dose-only effect; inactive = no such curve, though single readings can be large or run the other way; also: % is scaled to controls: 0 for no effect and ±100 for the full control effect; nearly all actives have a fitted effect of over 50% in size
#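 Fission yeast strain RE007, carrying one chromosomally integrated HIV-1 vpr copy, was seeded at OD 0.01 in PMG+AL medium with 23 nL pinned compound. After 24 h at 30 °C and 99% humidity, viability was read by BacTiter-Glo luminescence.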
# Pf growth 48h: inhibits P. falciparum growth in the first generation, 48 h; hit rate 5.9% among 310,000; Potency, µM (titrated, usually from 28.7 µM), for inactives: top-dose activity change, negative = inhibition, most hits filed as inhibitors; P. falciparum luciferase growth in erythrocytes, 48 h; also: % is scaled to controls: 0 for no effect and ±100 for the full control effect
#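 Growth was read as firefly luciferase luminescence after a 48 h, 37 C, 5% CO2 exposure of compounds to reporter-bearing P. falciparum cultures (0.1% parasitemia, 2% hematocrit final) in Albumax-supplemented RPMI 1640.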
# Active calls of the source: *; ? = inconclusive; · = no result shown. Unless noted, calls follow the shape of the dose curve; as a rule, active = well fitted inhibition curve with a large enough effect; inconclusive = small, poorly fitted or top-dose-only effect, or another doubt; inactive = no such curve, though single readings can be large or run the other way. Potency is read from the fitted curve at half-maximal effect.
SMILES,NS1 inh,SARS PLpro yeast,Pf growth 96h,RE007 growth inh,Pf growth 48h
CCCSC1=C(C#N)C(c2ccc(OC)cc2)C2=C(CC(C)(C)CC2=O)N1 (stereo not drawn),5%,1%,?,12%,?
COc1cc(C(=O)Nc2ccc(Cl)c(C(F)(F)F)c2)cc(OC)c1OC,-55%,-55%,-9%,-2%,13µM*
Cc1ccc2cc(C(c3nnnn3Cc3ccccc3)N3CCc4ccccc43)c(=O)[nH]c2c1 (stereo not drawn),0%,4%,6.6µM*,0%,·
CCOc1cc(N2CCOCC2)c(OCC)cc1NC(=O)c1ccc2ccccc2n1,17%,-2%,?,6%,13µM*
COC(=O)C(NC(=O)COc1ccccc1)(Nc1nc2c(s1)CCCC2)C(F)(F)F (stereo not drawn),-8%,-18%,10µM*,-6%,?
O=C(NCC1CCCO1)c1cc2cc(Cl)ccc2[nH]1 (stereo not drawn),3%,-13%,1%,-12%,13%
COc1ccc(-n2c(Cn3c(=O)sc4ccccc43)nnc2SC)cc1,-17%,4%,1.9µM*,-1%,3%
COc1ccc(C(C)NC(=O)c2ccc(Br)cc2)cc1OC (stereo not drawn),-8%,-3%,0%,-1%,18%
CCOc1ccc(OCCC(=O)Nc2ccc(N3CCOCC3)cc2N2CCOCC2)cc1,·,·,·,-17%,·
CCc1ccc(NS(=O)(=O)c2ccc3[nH]cc(C(=O)N4CCc5ccccc54)c(=O)c3c2)cc1,-39%,-18%,?,-10%,88%
COc1ccc(/C=C/C(=O)Oc2cc(C)[nH]c(=O)c2[N+](=O)[O-])cc1OC,·,3%,7%,4%,-5%
CCOc1cc(NC(=S)Nc2ccccc2)c(OCC)cc1NC(=O)c1ccccc1,?,2%,8.3µM*,-2%,?
CC(=O)Nc1ccccc1C=C1c2ccccc2-c2ccccc21,-3%,·,·,·,·
CCOC(=O)[C@]12CCC=C1N(Cc1ccccc1)C(=O)[C@H](CC(=O)NCCCN1CCCC1=O)C2,·,·,·,-4%,·
Cc1noc(C)c1COc1ccccc1C(=O)N1CCN(S(=O)(=O)c2ccccc2Br)CC1,·,·,·,-18%,·
Cc1cc(C(=O)Nc2c(F)c(F)c(F)c(F)c2F)n(-c2ccccc2)n1,·,-3%,?,-13%,7%
CCCS(=O)(=O)c1c(S(=O)(=O)CCC)c2cnccn2c1C(=O)c1ccc(F)cc1,-6%,-1%,-20%,-1%,13µM*
Cc1cc(C(=O)CSc2nnc(-c3ccco3)o2)c(C)n1CC1COc2ccccc2O1 (stereo not drawn),?,-7%,4.7µM*,-6%,10µM*
c1cc2c(cc1C(N1CCNCC1)N1CCNCC1)OCO2,-8%,·,·,·,·
CCn1nc(C)c(CNC(=O)c2ccc(OC3CCN(Cc4ccccn4)CC3)cc2)c1C,-6%,-6%,49%,2%,-7%
Cc1ccc(NC(=O)COc2ccccc2C(N)=O)cc1S(=O)(=O)N1CCCCCC1,·,6%,4.7µM*,7%,?
O=C(NCc1ccco1)c1ccc(Cn2c(=O)c3ccccc3n(Cc3cccc(F)c3)c2=O)cc1,8%,2%,·,-24%,·
COc1ccc(C(c2nnnn2CCc2ccccc2)N2CCN(C3CCCC3)CC2)cc1OC (stereo not drawn),-6%,2%,0.59µM*,-7%,-19%
Cc1cc(N2C(=O)C(=O)/C(=C(/O)c3ccc(F)cc3)C2c2ccc(Cl)cc2)no1 (stereo not drawn),-20%,5%,59%,7%,13µM*
Cc1c(C)c2cc3c(C)coc3cc2oc1=O,0%,-2%,5.2µM*,1%,34%
COc1ccccc1Nc1nc(-c2cccc(N3C(=O)c4ccccc4C3=O)c2)cs1,?,?,15µM*,4%,6%
CC(=O)Nc1nc(C)c(-c2csc(Nc3cccc(C(C)=O)c3)n2)s1,6%,-4%,7%,-5%,·
Cc1cc(C)c2c(c1)NC(c1cc3c(cc1Br)OCO3)C1CC=CC21 (stereo not drawn),1%,-24%,-19%,·,13µM*
